{"source": "PubChem BioAssay AID1240", "about": "(Sanford-Burnham Center for Chemical Genomics, 2008)", "note": "Out of some 50,000 compounds screened, about 800 (1.6%) showed an effect of 50% or more. The entries come from a sample that favours strong results as a whole.", "data": [{"biological_target": "Bcl-2-like protein 10 (Homo sapiens) (UniProt Q9HD36)", "sequence (Q9HD36 whole entry, looked up)": "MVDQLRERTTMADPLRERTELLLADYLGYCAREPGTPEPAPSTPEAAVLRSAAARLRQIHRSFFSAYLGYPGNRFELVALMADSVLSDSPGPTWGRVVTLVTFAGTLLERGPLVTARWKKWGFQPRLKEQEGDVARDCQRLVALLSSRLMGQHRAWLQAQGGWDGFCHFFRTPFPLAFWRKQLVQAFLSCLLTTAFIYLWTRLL", "test": "Phenotype converters, Bcl-B/TR3 peptide binding displacement, primary biochemical FP (AID 1240);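 further: 0% = Bcl-B with tracer peptide and DMSO and 100% = tracer peptide lacking Bcl-B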", "details": "GST-Bcl-B / FITC-TR3 peptide fluorescence polarization; stronger effect = higher value; compound at 3.75 mg/L", "units": {"displacement": "%"}, "values": [{"smiles": "O=C1NC(=S)N(c2ccc(Br)cc2)C(=O)/C1=C\\c1ccc(-c2ccc([N+](=O)[O-])cc2)o1", "displacement": 16.2}, {"smiles": "Cc1ccccc1CNC(=O)CN(c1ccc(Oc2ccccc2)cc1)S(C)(=O)=O", "displacement": 7.2}, {"smiles": "CC(Oc1ccccc1)C(=O)NCc1cccnc1", "note": "(centres undefined)", "displacement": 3.9}, {"smiles": "O=C(Nc1ccc(-c2nc3ccccc3s2)c(O)c1)c1ccc(-c2cccc([N+](=O)[O-])c2)o1", "displacement": 6.1}, {"smiles": "CCOc1cccc(-c2cc(C(=O)N3CCc4ccccc43)c3ccccc3n2)c1", "displacement": 110}, {"smiles": "O=C(Nc1ccc2oc(-c3ccncc3)nc2c1)c1ccncc1", "displacement": 28.9}, {"smiles": "COc1ccc([N+](=O)[O-])cc1-c1ccc(/C=C2\\C(=O)NC(=O)N(c3cc(C)cc(C)c3)C2=O)o1", "displacement": 92.6}, {"smiles": "COc1cc(/C=c2\\sc3nc4ccccc4n3c2=O)cc(Br)c1OCc1ccccc1F", "displacement": 13.9}, {"smiles": "COc1cc2nnc(/C=C/C(C)=O)c(-c3ccc(C)o3)c2cc1OC", "displacement": 48}, {"smiles": "COc1ccc(/C=C2/C=C(c3ccc(OC)c(OC)c3)OC2=O)cc1OC", "displacement": 189}, {"smiles": "O=C1NC(=Nc2cccc(O)c2)S/C1=C\\c1ccc(F)cc1", "displacement": 75.8}, {"smiles": "CC(C)OC(=O)c1ccc(NC(=O)c2cncc(Br)c2)cc1", "displacement": 12.3}, {"smiles": "COc1ccc2noc3c2c1C(=O)c1ccccc1-3", "displacement": 127}, {"smiles": "O=C1CS/C(=N/N=C/c2ccc3c(c2)OCO3)N1", "displacement": -8.7}, {"smiles": "Cc1cccnc1NC(=O)Nc1ccc(F)cc1", "displacement": 0.2}, {"smiles": "O=C1NC(=O)N(c2ccc(Br)cc2)C(=O)/C1=C/c1ccc(-c2cccc([N+](=O)[O-])c2)o1", "displacement": 138}, {"smiles": "CCN1C(=O)N(CC)C2C1N(COC(C)=O)C(=O)N2COC(C)=O", "note": "(centres undefined)", "displacement": 1.5}, {"smiles": "Cc1[nH]c2ccccc2c1/C=C/c1nc2ccccc2c(=O)n1Cc1ccccc1", "displacement": -5.8}, {"smiles": "COC(=O)c1c(NC(=O)Nc2ccc(Cl)c(Cl)c2)sc2c1CCC2", "displacement": 11.8}, {"smiles": "Cc1ccc2[nH]c(C)c(CN(C)Cc3ccccc3)c(=O)c2c1", "displacement": -15.8}, {"smiles": "CN(C)c1ccc(/C=c2\\sc3nc4ccccc4n3c2=O)cc1", "displacement": 107}, {"smiles": "Cc1cccc(-n2c(C)cc(C=C3C(=O)NC(=S)NC3=O)c2C)c1", "displacement": 72.3}, {"smiles": "Cc1ccc(/C=C2\\SC(=S)N(CCC(=O)Nc3nccs3)C2=O)cc1", "displacement": 19.4}, {"smiles": "COc1ccccc1N1C(=O)NC(=O)/C(=C\\c2cc3ccccc3n2C)C1=O", "displacement": 165}, {"smiles": "Cc1cc(C)nc(NS(=O)(=O)c2ccc(NC(=O)CSc3ncn[nH]3)cc2)n1", "displacement": 5.3}, {"smiles": "O=C(N/N=C/c1cccs1)c1sc2cc(Cl)ccc2c1Cl", "displacement": 7.2}, {"smiles": "O=C(O)c1ccc(Cl)c(-c2ccc(C=C3C(=O)c4ccccc4C3=O)o2)c1", "displacement": 99.1}, {"smiles": "CCOc1ccc(/C=c2\\sc3nc4ccccc4n3c2=O)cc1Cl", "displacement": 19.1}, {"smiles": "Cc1ccc(N(CC(=O)NC(C)c2ccccc2)S(C)(=O)=O)cc1Cl", "note": "(centres undefined)", "displacement": -1.3}, {"smiles": "COc1ccc(N2C(=O)/C(=C/c3ccc(-c4ccccc4[N+](=O)[O-])o3)SC2=S)cc1", "displacement": 11.9}, {"smiles": "COc1ccc(N2C(=O)/C(=C/c3cn(Cc4ccccc4)c4ccccc34)C(=O)NC2=S)cc1", "displacement": 25}, {"smiles": "CCC1=NN2C(=N)/C(=C/c3ccc4c(c3)OCO4)C(=O)N=C2S1", "displacement": 3}, {"smiles": "CCc1ccccc1NC(=O)c1c(NC(=O)c2ccccc2)sc2c1CCC2", "displacement": -15.6}, {"smiles": "Cc1cc(C)c(S(=O)(=O)NCC2CCCO2)c(C)c1", "note": "(centres undefined)", "displacement": -8}, {"smiles": "COc1ccccc1OCC(=O)Nc1ccc2c(c1)OCCO2", "displacement": 2.2}, {"smiles": "COC(C(=O)NNC(=O)c1cccc(Cl)c1)c1ccccc1", "note": "(centres undefined)", "displacement": -5.9}, {"smiles": "COc1ccc2c(c1)C1C=CCC1C(c1cccc([N+](=O)[O-])c1)N2", "note": "(centres undefined)", "displacement": -2.3}, {"smiles": "CCOc1ccc2ccc(OCC)c(/C=C3/SC(=S)NC3=O)c2c1", "displacement": -0.8}, {"smiles": "COC(=O)c1cc(C(=O)Nc2cc(C)ccn2)cc([N+](=O)[O-])c1", "displacement": 3.9}, {"smiles": "Cc1ccccc1OCC(=O)Nc1ccccc1CO", "displacement": -7.8}, {"smiles": "CCC(=O)Nc1nc(C23CC4CC(CC(C4)C2)C3)c(C)s1", "displacement": -2.7}, {"smiles": "CC1=C(C(=O)Nc2ccc(Cl)cc2)C(c2ccc([N+](=O)[O-])cc2)NC(=O)N1", "note": "(centres undefined)", "displacement": 124}, {"smiles": "FC(F)(F)c1ccccc1CN1CCN(Cc2c[nH]c3ccccc23)CC1", "displacement": -5.2}, {"smiles": "COc1cc2c(cc1NS(=O)(=O)c1ccc([N+](=O)[O-])cc1)oc1ccccc12", "displacement": -2.9}, {"smiles": "CCOC(=O)C1=C(C)N=c2s/c(=C\\c3ccc(-c4ccccc4C(=O)O)o3)c(=O)n2C1c1cccc(OC)c1", "note": "(centres undefined)", "displacement": -23.4}, {"smiles": "CSc1ccc(CN2CCN(C(=O)c3ccco3)CC2)cc1", "displacement": -13.1}, {"smiles": "Cc1cc(C)cc(N2C(=O)NC(=O)/C(=C\\c3ccsc3)C2=O)c1", "displacement": -7.8}, {"smiles": "O=C(O)c1ccc(-c2ccc(C=C3C(=O)c4ccccc4C3=O)o2)cc1Cl", "displacement": 25.2}, {"smiles": "NC(=O)c1c(NC(=O)c2ccco2)sc2c1CCC2", "displacement": 4.5}, {"smiles": "Cc1c(NC(=O)CSc2nnc(-c3cccc(F)c3)n2-c2ccccc2)c(=O)n(-c2ccccc2)n1C", "displacement": 13.4}, {"smiles": "COc1cc(OC)c(OC)cc1CN1CCN(Cc2cc(OC)c(OC)cc2Br)CC1", "displacement": 1.2}, {"smiles": "O=C1/C(=C/c2cn(-c3ccccc3)nc2-c2cccs2)SC(=S)N1C1CCS(=O)(=O)C1", "note": "(centres undefined)", "displacement": 100}, {"smiles": "COc1ccc(CCNC(=O)/C=C\\c2ccccc2)cc1OC", "displacement": 6.7}, {"smiles": "CCOc1ccc(C(=O)Nc2cc(OC)ccc2OC)cc1Br", "displacement": -9}, {"smiles": "COc1ccc([N+](=O)[O-])cc1-c1ccc(/C=C(/C#N)C(=O)Nc2cccc(Br)c2)o1", "displacement": 7.6}, {"smiles": "O=[N+]([O-])c1ccccc1N[C@H]1O[C@H](CO)[C@@H](O)[C@@H]1O", "displacement": 6}, {"smiles": "CCOC(=O)C1=C(C)N=c2s/c(=C\\c3ccc(NC(C)=O)cc3)c(=O)n2C1c1ccccc1", "note": "(centres undefined)", "displacement": -24.8}, {"smiles": "COC(=O)C1=C(C(=O)OC)SC(=C2C(=S)C(C)(C)N(C(=O)c3cccc(C)c3)c3cc(OC)ccc32)S1", "displacement": -7.2}, {"smiles": "CCOC(=O)c1c(C)[nH]c(N=Nc2ccc(C)cc2)c1C", "displacement": 2.4}, {"smiles": "COC(=O)c1c(NC(=O)/C=C/c2ccco2)sc(C)c1C", "displacement": -12.6}, {"smiles": "COc1ccc(C2CC(C(F)(F)F)n3ncc(C(=O)NC(C)(C)C)c3N2)cc1", "note": "(centres undefined)", "displacement": 3.6}, {"smiles": "O=C1OC(c2ccc(F)cc2)=N/C1=C\\c1cccc(Br)c1", "displacement": 74.2}, {"smiles": "COC(=O)C1=C(C)N(c2ccc(C)cc2)/C(=C\\c2ccc(OCC(=O)Nc3ccccc3Cl)cc2)C1=O", "displacement": 7.6}, {"smiles": "CCOC(=O)C(C(=O)OCC)C(C(=O)OCC)(C(=O)OCC)C(C(=O)OCC)C(=O)OCC", "displacement": 2.1}, {"smiles": "Cc1ccc(C(=O)NC(NC(=S)Nc2ccccc2Cl)C(Cl)(Cl)Cl)cc1", "note": "(centres undefined)", "displacement": -10.7}, {"smiles": "COC(=O)CN1C(=O)/C(=C/c2cc(OC)ccc2OC)SC1=S", "displacement": -14.6}, {"smiles": "COc1ccc(Cc2noc(COc3ccc(Cl)cc3)n2)cc1", "displacement": 2.7}, {"smiles": "COc1ccc(NC(=O)/C(=C\\c2ccccc2OC)NC(=O)c2ccccc2OC)cc1", "displacement": 3}, {"smiles": "Cc1ccsc1/C=C1\\SC(=S)N(C(C)c2ccccc2)C1=O", "note": "(centres undefined)", "displacement": -6.6}, {"smiles": "CCOC(=O)C1=C(C)OC(N)=C(C#N)C1c1ccc(OC)cc1", "note": "(centres undefined)", "displacement": -10.8}, {"smiles": "N/C(=N/N=C/c1ccc2c(c1)OCO2)c1ccccn1", "displacement": -7.7}, {"smiles": "COc1ccc(OC)c(/C=C2\\SC(=S)N(c3ccccc3C)C2=O)c1", "displacement": 158}, {"smiles": "N#C/C(=C/c1ccc(C(=O)O)cc1)C(=O)Nc1cccc(Br)c1", "displacement": -2.2}, {"smiles": "CSc1ccc(-c2ncnn2-c2cccc(Cl)c2)cc1", "displacement": -4.7}, {"smiles": "O=C(Nc1ccccc1)C1C2C3CCC(C3)C12", "note": "(centres undefined)", "displacement": 4}, {"smiles": "O=c1c(Oc2ccccc2Br)c(C(F)(F)F)oc2cc(O)ccc12", "displacement": 3}, {"smiles": "CC(=O)C(C(C)=O)c1cc(NS(=O)(=O)c2ccc(C)cc2)c2ccccc2c1O", "displacement": 3.6}, {"smiles": "O=C(Nc1cccc(NC(=O)c2ccccc2Cl)c1)c1ccc(-c2ccc(Br)cc2)o1", "displacement": 57.3}, {"smiles": "COc1ccc(N2C(=O)NC(=O)/C(=C/c3cccc(O)c3)C2=O)cc1", "displacement": -6.3}, {"smiles": "COc1ccc(-c2cc(CC(=O)c3ccccc3)cc(-c3ccc(OC)cc3)n2)cc1", "displacement": 7.7}, {"smiles": "COc1ccc(Nc2ncnc3ccc(C)cc23)cc1", "displacement": 9}, {"smiles": "Clc1ccc(Nc2nc(-c3ccncc3)nc3ccccc23)cc1", "displacement": 109}, {"smiles": "O=C(N(c1cccc2ccccc12)C1C=CS(=O)(=O)C1)C(F)(F)F", "note": "(centres undefined)", "displacement": 66}, {"smiles": "O=C(c1ccc(Cl)cc1)N1CCC(Cc2ccccc2)CC1", "displacement": 16.4}, {"smiles": "Cc1ccc2nc(/C(C#N)=C\\c3ccc(Br)cc3)[nH]c2c1", "displacement": 136}, {"smiles": "O=C(Nc1ccc(NC(=O)c2ccc([N+](=O)[O-])cc2Cl)cc1Cl)c1ccco1", "displacement": -2}, {"smiles": "O=C(CSc1nnc(-c2ccncc2)n1-c1ccccc1)c1ccc(F)cc1", "displacement": -2.7}, {"smiles": "CCc1ccc(NC(=O)c2cncc(Br)c2)cc1", "displacement": 15}, {"smiles": "COc1ccccc1OCCCN1CCOCC1", "displacement": -1.3}, {"smiles": "O=C(Nc1cc(Br)cc2cccnc12)c1ccc(Cl)cc1", "displacement": -7.2}, {"smiles": "O=C(Nc1cccc(NC(=O)c2ccc(Cl)cc2Cl)c1)c1ccc(-c2ccc([N+](=O)[O-])cc2)o1", "displacement": 106}, {"smiles": "C=CCN1C(=O)/C(=C\\c2ccc(-c3ccc(Cl)c(Cl)c3)o2)SC1=S", "displacement": 50.1}, {"smiles": "O=C(Nc1cccc([N+](=O)[O-])c1)c1ccc(-c2ccc(Cl)cc2)o1", "displacement": 9}, {"smiles": "CCOc1c(Br)cc(/C=C2N=C(/C=C/c3ccccc3)OC/2=O)cc1OC", "displacement": 105}, {"smiles": "CC(=NCc1ccccc1)c1c(C)[nH]n(-c2nc3ccccc3s2)c1=O", "displacement": 12.2}, {"smiles": "COc1cc(/C=N\\n2nnnc2N)ccc1OCc1ccc(F)cc1", "displacement": 10.6}, {"smiles": "COc1cc(CN=Cc2c(O)n(-c3ccc(F)cc3)c(=O)[nH]c2=O)cc(OC)c1", "displacement": 84.7}, {"smiles": "Cn1c(=O)cc2c3c(c(Nc4cccc(Cl)c4)ccc31)C(=O)c1ccccc1-2", "displacement": 15.7}, {"smiles": "CCOC(=O)c1c(NC(=O)Cc2ccc(Cl)cc2)sc(C(=O)Nc2ccc(OC)cc2OC)c1C", "displacement": 18.5}]}]}
